The whole screen tested about 4,300 compounds, of which about 4,000 (93%) were called active.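 How the source made its calls: active means inhibition above its plate's cutoff, the mean test-well inhibition plus 3 SD (cut at about 4.8% in these data); inactive means the rest.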 So high a share suggests a set chosen from earlier hits. These entries were drawn from the full list.
assay: DNA CAG/GTC dye complex inhibitors – biochemical, fluorescence, TO-PRO-1 dye, d(CAG) DNA oligo, counter-screen for rCAG RNA repeat binder project (AID 652068); details: d(CAG) DNA oligo TO-PRO-1 dye displacement, at 3 µM, stronger effect = higher value;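 further: 0% = DNA dye mix with DMSO and 100% = 100 µM mitoxantrone; hits displace the dye from DNA and so lower well fluorescence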

Structure (SMILES) | inhibition
O=C1NC(=O)N(Cc2ccco2)C(=O)/C1=C\c1ccc(-c2ccc(F)cc2)o1 | 13.1% (active)
COc1ccc(N2C(=O)/C(=C/c3ccco3)C(=O)NC2=S)cc1 | 61.4% (active)
COc1ccc2c(c1)[C@@]13CCCCC1[C@@H](C2)NCC3 (some centres not stated) | -5.51% (inactive)
COc1cccc(N2C(=O)NC(=O)/C(=C\c3ccc([N+](=O)[O-])s3)C2=O)c1 | 19.4% (active)
CC/C(=N\NC(=O)c1ccccc1O)c1c(O)n(Cc2ccccc2)c(=O)[nH]c1=O | 36.7% (active)
O=C1CC(=O)N(Cc2ccccc2)C(=O)N1CCCCCCN1C(=O)CC(=O)N(Cc2ccccc2)C1=O | 22.6% (active)
O=C1NC(=O)N(c2ccccc2)C(=O)/C1=C/c1ccc([N+](=O)[O-])s1 | 25.7% (active)
